The supplement of paper PMC13380429
Unmarked numbers belong to inactive results.

Tested on: Vero E6 infected with SARS-CoV-2
Experiment: inhibition of SARS-CoV-2 cytopathic effect; higher = more antiviral protection, active = above 15
Conditions: 48 h

Row | SMILES | inhibition of SARS-CoV-2 cytopathic effect (1 nM) [%] | inhibition of SARS-CoV-2 cytopathic effect (8.33 nM) [%] | inhibition of SARS-CoV-2 cytopathic effect (100 nM) [%] | inhibition of SARS-CoV-2 cytopathic effect (833.33 nM) | inhibition of SARS-CoV-2 cytopathic effect (10000 nM)
1 | CN(C)C(=N)NCCC[C@H](N)C(=O)O [asymmetrical-dimethylarginine] | -0.33 | -0.09 | -1.65 | 0.84% | 1.97%
2 | CCC(=O)NC[C@@H]1C[C@H]1c1cccc2c1CCO2 [tasimelteon] | -0.84 | 1.68 | -0.1 | 0.64% | -1.54%
3 | O=C1NC(=O)c2c1c1c3ccccc3[nH]c1c1[nH]c3ccccc3c21 [arcyriaflavin-a] | -5.59 | -1.16 | -3.16 | -3.59% | -10.1%
4 | CC(=O)OCC(=O)[C@@]1(O)CC[C@H]2[C@@H]3CCC4=CC(=O)CC[C@]4(C)[C@H]3[C@@H](O)C[C@@]21C [hydrocortisone-acetate] | -3.27 | -0.84 | 0.23 | -1.92% | -0.4%
5 | O=C(O)C(=O)Nc1cccc(-c2nnn[nH]2)c1 [acitazanolast] | -1.24 | -0.89 | -0.76 | -1.09% | -0.46%
6 | CNC[C@H](O)c1cccc(O)c1 [phenylephrine] | 0.59 | 1.75 | -0.82 | 0.14% | -0.09%
7 | O=C(O)c1ccc2cc(-c3ccc(O)c(C45CC6CC(CC(C6)C4)C5)c3)ccc2c1 | 1.24 | 1.61 | -0.4 | -2.65% | -7.34%
8 | Cc1sc2c(c1C)C(c1ccc(Cl)cc1)=N[C@@H](CC(N)=O)c1nnc(C)n1-2 | -0.7 | -0.88 | 0.16 | -4.22% | -9.8%
9 | [O-][S+](c1ccccc1)c1ccc2nnnn2n1 (stereo not given) | 2.27 | 2.68 | 0.02 | 1.7% | 14%
10 | CCN(CC)CCOC(=O)C(c1ccccc1)c1ccccc1 [adiphenine] | -1.11 | -0.19 | 2.09 | 1.64% | -0.25%
11 | C/C(=C\CNc1ncnc2[nH]cnc12)CO [zeatin] | -3.72 | -2.49 | -0.97 | 0.86% | -1.15%
12 | CCCCCCCCCCCCCCCc1cccc(OCC(=O)NCCO)c1 | -0.98 | -2.66 | -0.69 | 1.46% | -1.78%
13 | OC(c1ccc(-c2ccc(CN3CCN(Cc4ccncc4)CC3)cc2)c(F)c1)(C(F)(F)F)C(F)(F)F | -1.89 | 0.74 | -2.07 | -1.4% | -1.46%
14 | Cn1cc(-c2ccncc2)c(-c2ccc(OCc3ccc4ccccc4n3)cc2)n1 | -1.42 | 1.25 | 1.83 | 16% (active) | 52.4% (active)
15 | C[C@H]1CC[C@H](n2c3cnccc3c3cnc(Nc4ccc5c(n4)CCN(C(=O)CO)C5)nc32)CC1 | -2.38 | -0.1 | -1.1 | -0.44% | -5.03%
16 | O=S(=O)(c1cccc2cnccc12)N1CCCNCC1 [fasudil] | -2.19 | -3.05 | -2.08 | -2.42% | -5.91%
17 | Nc1nc(N)c2nc(-c3ccccc3)c(N)nc2n1 [triamterene] | 0.51 | 2.72 | 4.04 | 0.17% | -2.92%
18 | OC1=c2ccccc2=C(NC2CCCCC2)/C1=C\c1ccccc1 | 0.53 | 0.22 | 0.42 | 13.8% | 45.5% (active)
19 | CO[C@@H]1COCC[C@@H]1N[C@@H]1CC[C@@](C(=O)N2CCc3ncc(C(F)(F)F)cc3C2)(C(C)C)C1 | 0.39 | -0.35 | 0.03 | -0.05% | -5.58%
